# Results: the supplement of paper PMC6555819
# How the values were obtained:
# Test in all cases: PBM binding z-score (relative to random genomic background probes); higher = stronger binding; sequences stand for … in GC…GCGATTGACAGCGTAGAATGAAGG
# [1] = test system: RARb homodimer (NR concentration 270 nM)
# Procedure, shortened: (§1)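 The probes on custom Agilent 4×180K protein-binding microarrays were double-stranded, with 34-nt variable regions bearing direct-repeat seeds, single-nucleotide variants, half-site ablations and random human genomic background sequences. Incubation lasted 1 h with ligand-free nuclear receptor dimers in PBS pH 7.4, 2% milk, 0.02% Triton X-100, 1 mM DTT, 0.2 mg/mL BSA and 0.4 mg/ml salmon testes DNA. Antibodies against each partner (one per run) detected bound dimers, and fluorescence scans were regression-normalized. Binding z-scores take the random background probes as reference.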
# [2] = test system: RARg:RXRa (NR concentration 270 nM, RXRa partner concentration 90 nM)
# Procedure, shortened: as §1
# [3] = test system: RARg homodimer (NR concentration 270 nM)
# Procedure, shortened: as §1
# [4] = test system: RXRa DBDmut IVT, anti-RXR (DBD mutation: RXRa K156A/R161A, NR concentration 90 nM)
# Procedure, shortened: as §1
# [5] = test system: RXRa homodimer (NR concentration 180 nM)
# Procedure, shortened: as §1
# [6] = test system: THRa:RXRa (NR concentration 90 nM, RXRa partner concentration 90 nM)
# Procedure, shortened: as §1
# [7] = test system: THRa homodimer (NR concentration 90 nM)
# Procedure, shortened: as §1
# [8] = test system: VDR homodimer (NR concentration 270 nM)
# Procedure, shortened: as §1
Sequence,PBM binding z-score [1],PBM binding z-score [2],PBM binding z-score [3],PBM binding z-score [4],PBM binding z-score [5],PBM binding z-score [6],PBM binding z-score [7],PBM binding z-score [8]
CGAACTAGGTCGGAACAGGACAGTGAAGGATGAT,0.127,0.399,0.643,-0.112,0.169,1.89,-0.442,-0.102
ATATGTAGGTTATCGGGTCATTAAGTTTGCGCAT,3.05,3.13,2.3,1.7,3.23,3.25,2.55,4.46
TCTCCTAGGTCAGTTGGTCAGCTAACGAGCTGCC,2.95,3.2,3.85,1.16,1.38,1.79,0.747,0.116
CCTTACGGGGCAAGGTTATAGCACGGGTGGTACG,0.994,1.01,1.11,-1.2,1.08,0.828,-0.345,0.2
CGTCCTAGGTCAAAGGTCAGTGAAGAGATGACGG,4.99,7.97,7.18,2.25,9.16,4.54,1.39,1.24
CCTAGCGGGCCAATCTGGGTCACTCAAGGCTTGA,2.14,0.91,0.984,-0.4,0.724,3.59,0.327,-0.159
TCTATTAGTTGAAGTGCAACCGACGAGTCCGTTT,0.42,0.379,0.172,1.58,0.754,0.107,0.145,1.83
AGAACGAGGGCATTGAGTTGATAGCACGGGTGGC,1.01,1.11,1.39,3.13,1.04,1.14,-0.127,5.15
CCCATTAGTTGACCATAAGGGCAACCGAAGCTCG,2.53,1.4,0.963,0.208,0.666,2.07,1.89,1.05
TCTTGGAGATCAAGCAGGTTAAGAAAGCCTGAGT,0.0966,0.06,-0.27,0.163,0.643,0.589,-0.604,0.0474
AGTGAAAGTTCATCTAGGTAACGTAAGATATGCT,3.66,5.08,5.81,4.66,4.44,3,0.263,5.43
GGAACGAGGGCATTCGAGTTGATAGCGTGGCGAT,0.509,0.892,1.16,3,0.583,3.13,-0.46,3.6
TTACCAAGGTGAAGGTCGTAGATCCCTCTGTAGA,1.43,1.13,1.04,-0.566,1.66,2.19,0.633,0.348
CCGACCGGGGCAAAGGTTACCATACTCAGTACGA,2.34,3.83,2.02,0.0663,4.51,2.47,0.202,0.185
TCATATAGGTGAATGCTAGGTGAAAGTCCGATCT,0.945,1.54,0.61,1.39,0.992,2.06,0.5,-0.483
CCTAGTTGGTCCGGAGGTCACACACCGGATATGA,3.85,4.35,3.68,0.525,4.56,3.62,2.86,2.79
TCTTGTAGATCTACAGGAGGTTAAGAAAGATCGA,-0.0502,0.199,0.133,0.107,0.709,0.534,-0.449,-0.594
GCAGACAGGTAAAACGCAGGTAACTCAGGGTGGC,0.258,-0.164,-0.43,-0.576,0.223,0.964,-0.354,-0.545
GCTAGCAGGCCATTTGGGTCACTAAATGACGGGC,1.76,0.89,1.18,-0.318,0.776,1.68,0.196,0.0959

Sequence,PBM binding z-score [1],PBM binding z-score [2],PBM binding z-score [3],PBM binding z-score [4],PBM binding z-score [5],PBM binding z-score [6],PBM binding z-score [7],PBM binding z-score [8]
ACAGACAGGTGATCAAGGTAACTCAGGCTATCAT,0.159,0.183,0.508,-0.511,0.28,1.72,0.997,-0.138
TCTATTAGTTGACTAGGGCAACCGAAACAGCGGA,0.778,0.736,0.586,1.31,0.703,0.514,0.147,0.286
ACTATTAGTTGAGAAGAGGGCAACCGATAGGTTG,1.43,0.92,0.968,0.286,0.599,1.37,-0.313,0.263
TGAATGAGGTTAAAAATCAGGGAACGTGGCGTCG,0.129,1.38,0.835,1.26,2.24,1.67,-0.0675,0.4
CCTCGAAGGACAACAGGAGGTCAGAGCTGCCAGA,3.42,3.4,3.28,0.237,1.89,2.58,0.731,0.641
CCGACTGGGGCATAAGGATACCATAAGCCAGCCC,-0.129,-0.00817,0.301,-0.682,0.0556,0.92,0.5,-0.401
CTCCAAAGGTCGTGCTCAGGTGAGTATACCAAAC,2.74,5.41,4,2.23,5.01,4.15,1.09,0.905
CCTGCTAGGTCCATGGTCAGCTAAAGCAGCTCGC,0.248,-0.442,-0.195,1.19,-0.603,-0.287,-0.629,0.0229
ATCGCTAGGTAACAAGTTCAGTGAAAGAGAGGAC,1.42,1.07,0.968,0.533,0.504,1.08,0.174,2.02
TTACCAAGGTGAGCTCAGGTCGTTGATCCAACTC,1.03,0.577,0.405,-0.211,0.652,4.12,1.43,0.416
TCTATTAGTTGATTAGGGCAACCGCAACAGCGGA,0.671,0.648,0.445,0.932,0.721,0.679,0.272,0.125
ATATGAAGGTTACATCCGGGTCATTCAGGCTATG,3.52,4.75,2.62,1.08,3.74,4.11,2.47,2.96
TCTGCTAGGTCAACGATTGTCAGCTAATCTGCTA,3.06,3.75,4.64,1.16,2.41,2.77,0.845,-0.274
CAGACTAGGTCACAGAGGTCAAAGTCCGTGCGTA,5.42,7.17,7.46,3.41,7.88,4.6,2.91,7.08
AGAAAGAGGTTATACGTAGATCAGGGAAGAAAGT,1.42,2.21,1.59,1.23,2.93,1.52,0.336,0.623
TCTCGGAGGACACGAAAGGTCAGAGATCGACATC,4.63,5.05,5.73,1.17,4.6,3.87,1.53,1.12
TGTCAAAGTTCGAAGGTAACGTAAGTATCCACAC,1.02,2.38,1.83,1.74,2.23,1.44,0.0268,0.722
GGAACGAGGGCAAGTTGATAGAAGAGTTTGATGG,1.5,1.55,2.06,2.22,0.775,1.2,0.164,1.7
CAAACTAGGCCACGAAAGGTCAAAGTCGAATGAC,4.95,6.06,5.76,1.47,6.58,4.26,0.939,2.37

Sequence,PBM binding z-score [1],PBM binding z-score [2],PBM binding z-score [3],PBM binding z-score [4],PBM binding z-score [5],PBM binding z-score [6],PBM binding z-score [7],PBM binding z-score [8]
ACTCGGAGGACAAAGGACAGAGCTACGCCAGTGA,1.11,1,1.64,0.398,0.0489,0.569,-0.18,-0.184
CCTACTGGGCCAAAAAGGTCATTGAGGCCGATAA,4.37,4.72,4.17,0.821,4.63,3.4,0.793,3.39
CAAACTTGGTCACCGGAAGGTCAAAGTCCGCATG,4.11,5.35,4.2,0.79,4.16,3.05,1.24,2.2
CCAGACAGGTGAGAAGGTGACTCAGCCTCGATTA,1.23,1.04,0.771,-0.175,0.552,0.445,0.379,-0.284
TCATATAGGTAAATGCTAAGTGAAAGTCCGATCT,0.0173,0.4,0.337,1.68,0.615,0.0115,-0.264,0.0364
TCAAGTTGGTCACGGAGGTCACACACGACGGGTA,4.54,4.9,4.56,1.53,4.68,3.72,2.55,3.44
GATATAGGGTCAAGGCCAGAGTACGCGTATTGAT,3.71,5.6,5.13,2.83,5.81,3.96,2.03,2.59
TCTAGTTGGTCACGGAGGTCACCCACGACGGGTA,4.51,4.85,5.06,0.865,5.13,3.66,2.82,2.79
AGTACAGGGTCATCGTAGGCCAGAGTACGCACAG,3.81,5.65,5.22,3.47,6.42,4.59,1.57,3.92
TCTGCTAGGTCAGTTGGTCAGCCAACGAGCTGCC,2.3,2.84,3.3,0.162,0.782,1.06,-0.436,-0.81
CGAACTGGGTCAGAACAGGACAGTGAAGGATGAT,1.53,1.84,2.27,0.00591,1.26,3.55,-0.0909,0.0814
ACTAGTTGGTCAGCTGAGGTCACATACAATTCGG,4.32,3.83,3.84,1.5,3.53,4.98,4.72,3.28
CCTTAAGGGTCAAGGTTATAGCACGGGTGGTACG,4.66,6.46,6.85,2.7,6.61,3.66,1.03,2.39
AGAATGAGGCTACCAAAGATCAGGGAAACGCTTG,-0.364,0.21,0.34,-0.268,0.156,0.463,-0.609,-0.541
ATCGAAAGGTCGACGACGTGAGTATACACCGTTT,2.21,4.04,3.8,1.3,3.94,1.73,-0.597,0.228
GCGGACAGGTGAAACGCAGGTAACTCAGGGTGGC,0.239,1.13,0.717,-0.341,0.426,1.41,-0.55,-0.834
ACTAGCAGGCCAAGGGTCAATCAAGATTAGTCCG,3.46,4.36,3.8,0.567,4.62,2.76,-0.086,0.551
TTATCAAGGTGAGCTGAGGTCGTTGATCCAACTC,1.62,1.33,1.07,0.397,1.59,4.64,2.47,2.33
ATATGTAGGTTAATGGTCATTCAGGTTGGTTCGC,1.75,1.02,1.11,0.788,1.14,0.905,0.945,1.34
